Data from the supplement of paper PMC12669032.

Legend:
Assay in all cases: growth AUC relative to DMSO control (median of replicates) (fraction); higher = more growth (less inhibition), active = hit call of the paper
Conditions in all cases: 20 µM; 24 h;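 active = AUC reduced over 20% with Padj below 0.05 in at least 2 of 3 replicates; inactive = otherwise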
Akkermansia muciniphila = system: Akkermansia muciniphila
Method in brief: (§1)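 Hourly OD600 readings over 24 h tracked anaerobic gut bacterial monocultures grown at 37 °C in mGAM from OD600 0.05 with 20 µM compound (1% DMSO). After the minimum OD was set to 0, area under the growth curve was normalised to the plate median of solvent-only wells, or to row and column medians on the industrial chemical plate. Values are medians of three biological replicates grown on separate days.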

Bacteroides caccae = system: Bacteroides caccae
Method in brief: as §1

Bacteroides clarus = system: Bacteroides clarus
Method in brief: as §1

Bacteroides dorei = system: Bacteroides dorei
Method in brief: as §1

Bacteroides stercoris = system: Bacteroides stercoris
Method in brief: as §1

[1] = system: Bacteroides thetaiotaomicron
Method in brief: as §1

Bacteroides uniformis = system: Bacteroides uniformis
Method in brief: as §1

[2] = system: Bifidobacterium longum subsp. longum
Method in brief: as §1

Clostridium difficile = system: Clostridium difficile
Method in brief: as §1

Collinsella aerofaciens = system: Collinsella aerofaciens
Method in brief: as §1

Measured: growth AUC

COP(=O)(OC)O/C(=C\Cl)c1ccc(Cl)cc1Cl
inactive: Akkermansia muciniphila 1.11 | Bacteroides caccae 0.975 | Bacteroides clarus 1.02 | Bacteroides dorei 1.03 | Bacteroides stercoris 1.02 | [1] 0.969 | Bacteroides uniformis 1.01 | [2] 1.02 | Clostridium difficile 0.97 | Collinsella aerofaciens 0.997

COc1cc(OC)nc(NC(=O)[N-]S(=O)(=O)c2ncccc2OCC(F)(F)F)n1.[Na+]
active: [1] 0.77
inactive: Akkermansia muciniphila 1.07 | Bacteroides caccae 0.973 | Bacteroides clarus 0.982 | Bacteroides dorei 0.995 | Bacteroides stercoris 0.888 | Bacteroides uniformis 1.02 | [2] 1.07 | Clostridium difficile 1 | Collinsella aerofaciens 1

Nc1nc(N)[nH]c(=O)n1
inactive: Akkermansia muciniphila 1.05 | Bacteroides caccae 1.02 | Bacteroides clarus 0.994 | Bacteroides dorei 1.04 | Bacteroides stercoris 1 | [1] 1.01 | Bacteroides uniformis 1.01 | [2] 1.02 | Clostridium difficile 1 | Collinsella aerofaciens 1.1

CCOc1cc(Oc2ccc(C(F)(F)F)cc2Cl)ccc1[N+](=O)[O-]
inactive: Akkermansia muciniphila 1.08 | Bacteroides caccae 0.966 | Bacteroides clarus 1.01 | Bacteroides dorei 0.917 | Bacteroides stercoris 0.905 | [1] 1.01 | Bacteroides uniformis 0.992 | [2] 1.03 | Clostridium difficile 0.993 | Collinsella aerofaciens 0.881

CCOP(=S)(OCC)Oc1ccc([N+](=O)[O-])cc1
inactive: Akkermansia muciniphila 1.09 | Bacteroides caccae 0.963 | Bacteroides clarus 1 | Bacteroides dorei 1.02 | Bacteroides stercoris 1.05 | [1] 0.972 | Bacteroides uniformis 0.959 | [2] 1.03 | Clostridium difficile 1 | Collinsella aerofaciens 1.03

CC1COC(Cn2cncn2)(c2ccc(Oc3ccc(Cl)cc3)cc2Cl)O1 (stereo not given)
inactive: Akkermansia muciniphila 1.03 | Bacteroides caccae 0.868 | Bacteroides clarus 0.898 | Bacteroides dorei 0.91 | Bacteroides stercoris 1.12 | [1] 0.854 | Bacteroides uniformis 0.839 | [2] 0.938 | Clostridium difficile 0.881 | Collinsella aerofaciens 0.977

OC(c1ccc(Cl)cc1)(c1cncnc1)c1ccccc1Cl (stereo not given)
inactive: Akkermansia muciniphila 0.992 | Bacteroides caccae 0.89 | Bacteroides clarus 0.887 | Bacteroides dorei 0.893 | Bacteroides stercoris 0.686 | [2] 0.921 | Clostridium difficile 1.01 | Collinsella aerofaciens 0.984
active: [1] 0.503 | Bacteroides uniformis 0.632

O=S1(=O)OCC2C(CO1)C1(Cl)C(Cl)=C(Cl)C2(Cl)C1(Cl)Cl (stereo not given)
inactive: Akkermansia muciniphila 1.39 | Bacteroides caccae 0.997 | Bacteroides clarus 0.945 | Bacteroides dorei 0.962 | Bacteroides stercoris 0.765 | [1] 0.984 | Bacteroides uniformis 0.914 | [2] 1.11 | Clostridium difficile 1 | Collinsella aerofaciens 0.993

CO/N=C(/C(=O)OC)c1ccccc1CO/N=C(\C)c1cccc(C(F)(F)F)c1
inactive: Akkermansia muciniphila 0.96 | Bacteroides caccae 0.937 | Bacteroides clarus 0.897 | Bacteroides dorei 1.02 | Bacteroides stercoris 0.993 | [1] 0.956 | Bacteroides uniformis 0.994 | [2] 0.975 | Clostridium difficile 1.09 | Collinsella aerofaciens 0.993

O=P(Oc1ccccc1)(Oc1ccccc1)Oc1ccccc1
inactive: Akkermansia muciniphila 0.805 | Bacteroides caccae 0.898 | Bacteroides clarus 0.958 | Bacteroides dorei 0.96 | [1] 0.901 | Bacteroides uniformis 0.923 | [2] 0.919 | Clostridium difficile 1 | Collinsella aerofaciens 1.02
active: Bacteroides stercoris 0.755

Fc1ccc(C2(Cn3cncn3)OC2c2ccccc2Cl)cc1 (stereo not given)
inactive: Akkermansia muciniphila 0.955 | Bacteroides caccae 1.01 | Bacteroides clarus 0.93 | Bacteroides dorei 0.956 | Bacteroides stercoris 1.02 | [1] 0.941 | Bacteroides uniformis 0.953 | [2] 0.935 | Clostridium difficile 0.995 | Collinsella aerofaciens 0.99

CC(C1CC1)C(O)(Cn1cncn1)c1ccc(Cl)cc1 (mixture of isomers)
inactive: Akkermansia muciniphila 1.04 | Bacteroides caccae 0.83 | Bacteroides clarus 0.987 | Bacteroides dorei 0.941 | Bacteroides stercoris 1.41 | [1] 0.893 | Bacteroides uniformis 0.929 | [2] 1.09 | Clostridium difficile 0.966 | Collinsella aerofaciens 0.926

CN(C)S(=O)(=O)N(SC(F)(Cl)Cl)c1ccccc1
inactive: Akkermansia muciniphila 1.13 | Bacteroides caccae 1.01 | Bacteroides clarus 1.03 | Bacteroides dorei 0.998 | Bacteroides stercoris 1.2 | [1] 1.01 | Bacteroides uniformis 1.03 | [2] 0.989 | Clostridium difficile 1.01 | Collinsella aerofaciens 0.98

CN1COCN(Cc2cnc(Cl)s2)/C1=N/[N+](=O)[O-]
inactive: Akkermansia muciniphila 0.919 | Bacteroides caccae 1 | Bacteroides clarus 0.976 | Bacteroides dorei 0.932 | Bacteroides stercoris 1.03 | [1] 0.999 | Bacteroides uniformis 0.988 | [2] 0.984 | Clostridium difficile 1.01 | Collinsella aerofaciens 1.02
